For seven sequences, binding signal results are on record in paper PMC7862700, “An all-to-all approach to the identification of sequence-specific readers for epigenetic DNA modifications on cytosine”.

Experiment in all cases: DAPPL (digital affinity profiling via proximity ligation, sequencing); 10 mM Tris-HCl pH 7.5, 50 mM NaCl, 1 mM DTT, 4% glycerol, room temperature, 30 min; GST-TFs on glutathione beads, 16-mer random dsDNA library, 0.1% formaldehyde crosslink after washing; high values mean tight binding
What all share (conditions): protein: recombinant; tags: N-terminal GST; dsDNA, one strand shown

The target of one test is T1, FLI1 (Homo sapiens, UniProt Q01543 1-452).
T1 sequence: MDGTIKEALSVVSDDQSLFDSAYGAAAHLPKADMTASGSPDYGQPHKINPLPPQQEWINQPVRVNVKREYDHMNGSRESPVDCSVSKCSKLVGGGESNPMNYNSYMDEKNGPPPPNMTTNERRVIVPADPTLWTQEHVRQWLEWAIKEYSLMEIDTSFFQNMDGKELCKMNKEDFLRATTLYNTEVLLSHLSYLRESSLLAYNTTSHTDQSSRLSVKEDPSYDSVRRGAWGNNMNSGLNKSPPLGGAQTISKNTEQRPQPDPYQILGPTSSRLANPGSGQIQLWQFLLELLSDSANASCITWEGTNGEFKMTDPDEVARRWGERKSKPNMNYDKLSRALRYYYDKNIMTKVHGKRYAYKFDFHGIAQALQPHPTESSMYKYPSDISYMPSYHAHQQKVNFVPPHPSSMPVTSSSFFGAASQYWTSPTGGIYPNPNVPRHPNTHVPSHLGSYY
In short, it runs like this: (§1)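 In yeast, human transcription factors were expressed with a GST fusion, then pulled down on glutathione beads and given DNA barcodes. Pooled with a tag-only sample, they were exposed to 200 nmole of a 16-mer random double-stranded DNA library (Tris/NaCl/DTT/glycerol buffer, room temperature, 30 min), washed, crosslinked with 0.1% formaldehyde, proximity-ligated using BsaI/T4 ligase for 1 h at 37 °C, PCR-amplified and read on an Illumina NextSeq500. Each hexamer's frequency of reads for a factor, divided by the matching frequency for the tag-only sample, gives the binding signal.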

For the next test, the target named is T2, ELK1 (Homo sapiens, UniProt P19419 1-428).
T2 sequence: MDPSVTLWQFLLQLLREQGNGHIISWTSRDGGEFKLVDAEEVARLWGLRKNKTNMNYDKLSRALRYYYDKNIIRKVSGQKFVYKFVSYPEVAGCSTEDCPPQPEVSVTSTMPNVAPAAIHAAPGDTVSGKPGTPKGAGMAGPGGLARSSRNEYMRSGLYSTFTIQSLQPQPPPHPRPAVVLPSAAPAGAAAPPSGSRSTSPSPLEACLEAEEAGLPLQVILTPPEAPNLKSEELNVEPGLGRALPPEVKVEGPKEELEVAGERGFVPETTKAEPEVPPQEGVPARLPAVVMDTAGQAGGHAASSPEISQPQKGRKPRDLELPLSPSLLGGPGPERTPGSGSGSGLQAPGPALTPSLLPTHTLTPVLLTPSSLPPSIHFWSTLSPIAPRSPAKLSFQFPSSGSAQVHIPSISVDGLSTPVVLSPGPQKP
In short, it runs like this: as §1

The next test has as its target T3, GABPA (Homo sapiens, UniProt Q06546 1-454).
T3 sequence: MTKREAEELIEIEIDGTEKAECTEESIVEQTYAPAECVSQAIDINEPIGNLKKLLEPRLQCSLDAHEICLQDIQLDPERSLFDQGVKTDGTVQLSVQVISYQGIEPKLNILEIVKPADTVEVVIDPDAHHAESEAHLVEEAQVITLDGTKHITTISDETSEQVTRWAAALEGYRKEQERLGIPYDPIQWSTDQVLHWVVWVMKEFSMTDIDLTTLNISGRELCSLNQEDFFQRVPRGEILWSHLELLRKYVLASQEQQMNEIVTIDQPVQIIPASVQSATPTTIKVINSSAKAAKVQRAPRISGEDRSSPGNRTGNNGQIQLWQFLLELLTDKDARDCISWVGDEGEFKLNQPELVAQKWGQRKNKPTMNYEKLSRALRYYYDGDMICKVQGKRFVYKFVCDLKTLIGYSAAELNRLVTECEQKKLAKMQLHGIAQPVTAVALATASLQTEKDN
Summed up: as §1

A further test has as its target T4, ERG (Homo sapiens, UniProt P11308 1-479).
T4 sequence: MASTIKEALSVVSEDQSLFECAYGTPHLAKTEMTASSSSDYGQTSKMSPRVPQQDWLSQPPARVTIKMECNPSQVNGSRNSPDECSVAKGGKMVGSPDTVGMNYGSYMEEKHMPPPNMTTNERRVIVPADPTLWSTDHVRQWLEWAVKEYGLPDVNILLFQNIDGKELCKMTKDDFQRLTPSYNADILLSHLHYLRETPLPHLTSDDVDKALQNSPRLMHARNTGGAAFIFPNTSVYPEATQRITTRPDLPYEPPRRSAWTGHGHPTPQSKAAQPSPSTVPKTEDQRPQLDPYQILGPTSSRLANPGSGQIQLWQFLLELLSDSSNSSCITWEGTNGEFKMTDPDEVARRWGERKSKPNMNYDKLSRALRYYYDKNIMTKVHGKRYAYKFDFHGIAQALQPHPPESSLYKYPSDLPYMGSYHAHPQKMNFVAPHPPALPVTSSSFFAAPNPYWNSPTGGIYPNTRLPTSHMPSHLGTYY
Summed up:
as §1

A further test concerns the target ELF1 (Homo sapiens, UniProt P32519 1-619). Summed up:
as §1

The target in a further test is T5, EHF (Homo sapiens, UniProt Q9NZC4 1-300).
T5 sequence: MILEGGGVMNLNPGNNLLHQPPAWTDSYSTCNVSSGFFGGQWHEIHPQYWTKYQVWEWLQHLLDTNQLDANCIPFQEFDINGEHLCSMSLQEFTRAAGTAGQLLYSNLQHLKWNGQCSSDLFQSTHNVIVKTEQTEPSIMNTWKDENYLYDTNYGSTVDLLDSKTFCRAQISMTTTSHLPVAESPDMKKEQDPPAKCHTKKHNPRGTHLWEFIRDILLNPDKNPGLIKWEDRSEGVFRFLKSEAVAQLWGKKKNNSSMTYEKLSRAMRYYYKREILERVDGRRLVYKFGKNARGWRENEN
In short, it runs like this: as §1

The target of another test is SPI1 (Homo sapiens, UniProt P17947 1-270). Summed up: as §1
A further test deals with SPIB (Homo sapiens, UniProt Q01892 1-262). In short, it runs like this:
as §1

In the next test the target is T6, ELK3 (Homo sapiens, UniProt P41970 1-407).
T6 sequence: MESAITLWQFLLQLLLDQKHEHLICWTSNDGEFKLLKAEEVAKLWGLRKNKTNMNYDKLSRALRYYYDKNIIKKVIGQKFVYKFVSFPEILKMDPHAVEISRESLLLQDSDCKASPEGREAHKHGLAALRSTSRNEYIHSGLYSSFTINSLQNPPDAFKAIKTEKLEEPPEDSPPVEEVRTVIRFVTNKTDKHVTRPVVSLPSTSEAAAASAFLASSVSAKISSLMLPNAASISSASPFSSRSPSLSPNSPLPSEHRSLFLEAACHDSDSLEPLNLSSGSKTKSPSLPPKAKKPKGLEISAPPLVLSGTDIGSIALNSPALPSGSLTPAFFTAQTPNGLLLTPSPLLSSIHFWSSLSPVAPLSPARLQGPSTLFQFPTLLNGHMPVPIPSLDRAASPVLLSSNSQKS
Summed up: as §1

Sequence of ELF1 (P32519 whole entry): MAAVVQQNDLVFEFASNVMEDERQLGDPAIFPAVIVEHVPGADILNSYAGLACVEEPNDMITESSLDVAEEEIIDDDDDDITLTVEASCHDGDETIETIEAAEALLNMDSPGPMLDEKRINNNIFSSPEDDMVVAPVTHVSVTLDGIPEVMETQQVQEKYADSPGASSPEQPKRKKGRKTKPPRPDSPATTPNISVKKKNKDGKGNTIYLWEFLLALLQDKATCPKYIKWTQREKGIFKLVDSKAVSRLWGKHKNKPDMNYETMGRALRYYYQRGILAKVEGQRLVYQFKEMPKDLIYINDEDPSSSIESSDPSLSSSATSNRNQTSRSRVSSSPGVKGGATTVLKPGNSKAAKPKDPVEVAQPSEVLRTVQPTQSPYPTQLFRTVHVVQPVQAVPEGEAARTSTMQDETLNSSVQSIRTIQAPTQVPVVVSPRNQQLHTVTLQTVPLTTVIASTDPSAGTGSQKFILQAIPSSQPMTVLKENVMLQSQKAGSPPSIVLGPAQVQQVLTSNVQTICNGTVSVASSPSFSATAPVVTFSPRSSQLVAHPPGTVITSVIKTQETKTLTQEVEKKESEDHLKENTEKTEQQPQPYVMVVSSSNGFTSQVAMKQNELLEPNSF
Sequence of SPIB (Q01892 whole entry): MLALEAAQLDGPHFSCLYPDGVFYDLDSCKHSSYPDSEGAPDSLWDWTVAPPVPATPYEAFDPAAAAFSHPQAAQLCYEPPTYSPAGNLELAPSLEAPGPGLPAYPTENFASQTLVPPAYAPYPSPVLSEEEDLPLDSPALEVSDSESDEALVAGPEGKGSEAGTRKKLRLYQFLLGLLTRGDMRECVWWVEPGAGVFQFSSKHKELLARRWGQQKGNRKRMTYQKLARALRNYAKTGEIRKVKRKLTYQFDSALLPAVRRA

As for TTTTGC, the binding signal is 1.51 fold enrichment (6-mer frequency, TF over GST control) with FLI1; 1.39 fold enrichment (6-mer frequency, TF over GST control) with ELK1; 1.38 fold enrichment (6-mer frequency, TF over GST control) with GABPA; 1.26 fold enrichment (6-mer frequency, TF over GST control) with ERG; 1.42 fold enrichment (6-mer frequency, TF over GST control) with ELF1; 1.28 fold enrichment (6-mer frequency, TF over GST control) with EHF. Moreover, the binding signal with SPI1 was 1.43 fold enrichment (6-mer frequency, TF over GST control); in the test with SPIB, 1.45 fold enrichment (6-mer frequency, TF over GST control); with ELK3, 1.42 fold enrichment (6-mer frequency, TF over GST control).
As for TTAAAC, the binding signal was 1.22 fold enrichment (6-mer frequency, TF over GST control) with FLI1; 1.18 fold enrichment (6-mer frequency, TF over GST control) with ELK1; 1.2 fold enrichment (6-mer frequency, TF over GST control) with GABPA; 1.25 fold enrichment (6-mer frequency, TF over GST control) with ERG; 1.23 fold enrichment (6-mer frequency, TF over GST control) with ELF1; 1.26 fold enrichment (6-mer frequency, TF over GST control) with EHF. Further, the binding signal in the test with SPI1 is 1.24 fold enrichment (6-mer frequency, TF over GST control); with SPIB, 1.26 fold enrichment (6-mer frequency, TF over GST control); with ELK3, 1.31 fold enrichment (6-mer frequency, TF over GST control).
For GTTCCT, the binding signal with FLI1 was 1.73 fold enrichment (6-mer frequency, TF over GST control); with ELK1 it was 1.69 fold enrichment (6-mer frequency, TF over GST control); in the test with GABPA, 1.64 fold enrichment (6-mer frequency, TF over GST control); in the test with ERG it was 1.86 fold enrichment (6-mer frequency, TF over GST control); with ELF1, 1.72 fold enrichment (6-mer frequency, TF over GST control); in the test with EHF, 1.73 fold enrichment (6-mer frequency, TF over GST control). In addition, the binding signal in the test with SPI1 is 2.34 fold enrichment (6-mer frequency, TF over GST control); in the test with SPIB it was 1.84 fold enrichment (6-mer frequency, TF over GST control); in the test with ELK3 it was 1.77 fold enrichment (6-mer frequency, TF over GST control).
In the case of AACTGC, the binding signal is 1.34 fold enrichment (6-mer frequency, TF over GST control) with FLI1; 1.47 fold enrichment (6-mer frequency, TF over GST control) with ELK1; 1.32 fold enrichment (6-mer frequency, TF over GST control) with GABPA; 1.32 fold enrichment (6-mer frequency, TF over GST control) with ERG; 1.42 fold enrichment (6-mer frequency, TF over GST control) with ELF1; 1.33 fold enrichment (6-mer frequency, TF over GST control) with EHF. Moreover, the binding signal in the test with SPI1 is 1.45 fold enrichment (6-mer frequency, TF over GST control); with SPIB, 1.41 fold enrichment (6-mer frequency, TF over GST control); with ELK3 it was 1.25 fold enrichment (6-mer frequency, TF over GST control).
Regarding TCCTAG, the binding signal with FLI1 is 1.23 fold enrichment (6-mer frequency, TF over GST control); with ELK1 it was 1.11 fold enrichment (6-mer frequency, TF over GST control); in the test with GABPA, 1.24 fold enrichment (6-mer frequency, TF over GST control); with ERG, 1.17 fold enrichment (6-mer frequency, TF over GST control); in the test with ELF1, 1.31 fold enrichment (6-mer frequency, TF over GST control); in the test with EHF, 1.22 fold enrichment (6-mer frequency, TF over GST control). Also, the binding signal in the test with SPI1 was 1.12 fold enrichment (6-mer frequency, TF over GST control); with SPIB, 1.41 fold enrichment (6-mer frequency, TF over GST control); with ELK3 it was 1.2 fold enrichment (6-mer frequency, TF over GST control).
Take TCATCT: the binding signal with FLI1 is 1.23 fold enrichment (6-mer frequency, TF over GST control); with ELK1, 1.28 fold enrichment (6-mer frequency, TF over GST control); in the test with GABPA, 1.27 fold enrichment (6-mer frequency, TF over GST control); with ERG, 1.15 fold enrichment (6-mer frequency, TF over GST control); with ELF1, 1.3 fold enrichment (6-mer frequency, TF over GST control); with EHF, 1.13 fold enrichment (6-mer frequency, TF over GST control). In addition, the binding signal in the test with SPI1 is 1.18 fold enrichment (6-mer frequency, TF over GST control); with SPIB it was 1.28 fold enrichment (6-mer frequency, TF over GST control); in the test with ELK3 it was 1.16 fold enrichment (6-mer frequency, TF over GST control).
As to CTATGG, the binding signal with FLI1 was 1.25 fold enrichment (6-mer frequency, TF over GST control); with ELK1, 1.14 fold enrichment (6-mer frequency, TF over GST control); with GABPA, 1.21 fold enrichment (6-mer frequency, TF over GST control); with ERG it was 1.15 fold enrichment (6-mer frequency, TF over GST control); in the test with ELF1, 1.19 fold enrichment (6-mer frequency, TF over GST control); in the test with EHF it was 1.3 fold enrichment (6-mer frequency, TF over GST control). The binding signal in the test with SPI1 is 1.17 fold enrichment (6-mer frequency, TF over GST control); with SPIB, 1.19 fold enrichment (6-mer frequency, TF over GST control); in the test with ELK3, 1.2 fold enrichment (6-mer frequency, TF over GST control).
